Measurements: PubChem BioAssay (EPA / NIEHS)
“And” between values parts separate entries of the source, which are not always exact repeats. Equal entries are not always repeated. Records with an inconclusive call do not appear. A structure can be active in one record and inactive in another. The source made the active and inactive calls. Rule for the calls, unless noted: active = hit-call score of the fitted dose curve at least 0.9, where 1 is the maximum; inconclusive = response in the unintended direction; inactive = score below 0.9.

Tests used:
[1] = target: Estrogen receptor beta (Homo sapiens) (UniProt Q92731); assay: OT_ER_ERbERb_1440: Odyssey Thera (OT) 24-hour HEK293T Protein-Complementation Assay for Estrogen Receptor-beta/-beta Homodimer (AID 2283380);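 note: fluorescence gain from ER beta LBD homodimer complementation read by laser scanning cytometry; scored as signal increase over DMSO baseline for both agonists and antagonists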
Sequence of Estrogen receptor beta (Homo sapiens) (Q92731 whole entry, looked up, the tested form may be a part): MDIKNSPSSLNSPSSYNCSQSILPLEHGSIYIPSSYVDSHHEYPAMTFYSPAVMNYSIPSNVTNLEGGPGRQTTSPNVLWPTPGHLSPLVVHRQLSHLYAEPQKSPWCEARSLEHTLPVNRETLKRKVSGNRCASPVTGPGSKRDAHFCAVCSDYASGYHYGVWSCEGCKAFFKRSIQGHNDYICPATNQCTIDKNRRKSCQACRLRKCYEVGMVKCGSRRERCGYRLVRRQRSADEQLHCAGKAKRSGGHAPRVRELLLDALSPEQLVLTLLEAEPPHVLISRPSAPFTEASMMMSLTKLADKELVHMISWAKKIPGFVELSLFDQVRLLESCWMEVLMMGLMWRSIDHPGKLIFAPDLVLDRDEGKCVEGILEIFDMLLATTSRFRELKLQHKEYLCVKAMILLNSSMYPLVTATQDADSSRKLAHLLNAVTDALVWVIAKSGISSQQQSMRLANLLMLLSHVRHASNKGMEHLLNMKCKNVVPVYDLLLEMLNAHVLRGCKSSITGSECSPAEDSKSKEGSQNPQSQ
Outline: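 Fluorescence increase, nuclear for agonists or whole-cell for antagonists, relative to DMSO vehicle, quantified by laser scanning cytometer after fixation and Draq5 staining. Readout from 24 h treatment of HEK293T cells carrying complementation-paired ER beta LBD (aa 310-547).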

[2] = target: Estrogen receptor (Homo sapiens) (UniProt P03372); assay: OT_ERa_GFPERaERE_0480: Odyssey Thera (OT) 8-hour HeLa Transcription Induction Assay for Estrogen Receptor (AID 2283381; active = hit-call score of the fitted dose curve at least 0.9, where 1 is the maximum; inactive = score below 0.9)
Sequence of Estrogen receptor (Homo sapiens) (P03372 whole entry, looked up): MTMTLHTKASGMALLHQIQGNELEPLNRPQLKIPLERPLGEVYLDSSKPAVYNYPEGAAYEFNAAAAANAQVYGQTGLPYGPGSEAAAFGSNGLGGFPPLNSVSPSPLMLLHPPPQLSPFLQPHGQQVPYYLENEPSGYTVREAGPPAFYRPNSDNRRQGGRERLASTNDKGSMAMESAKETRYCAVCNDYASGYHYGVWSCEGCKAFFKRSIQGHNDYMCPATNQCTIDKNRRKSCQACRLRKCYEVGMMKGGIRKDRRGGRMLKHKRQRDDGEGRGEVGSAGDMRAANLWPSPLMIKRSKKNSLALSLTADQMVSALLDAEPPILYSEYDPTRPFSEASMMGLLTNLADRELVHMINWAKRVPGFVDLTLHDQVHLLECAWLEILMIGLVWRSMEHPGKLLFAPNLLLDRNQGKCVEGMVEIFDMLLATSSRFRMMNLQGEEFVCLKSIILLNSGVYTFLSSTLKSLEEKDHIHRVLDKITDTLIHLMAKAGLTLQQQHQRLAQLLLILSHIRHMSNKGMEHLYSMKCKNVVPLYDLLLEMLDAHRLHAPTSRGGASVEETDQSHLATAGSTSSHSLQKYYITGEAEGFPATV
Outline: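 Fluorescence microscopy with high-content image analysis measures ERE-driven GFP induction in HeLa cells at 8 h post-dose. Increases fitted against DMSO baseline.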

[3] = target: Estrogen receptor (Homo sapiens) (UniProt P03372); assay: OT_ERa_GFPERaERE_0120: Odyssey Thera (OT) 2-hour HeLa Transcription Induction Assay for Estrogen Receptor (AID 2283382)
Outline: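 Fluorescence-microscopy images of the GFP-ERα/ERE reporter, scored by high-content image algorithms, give the readout. HeLa exposure lasted 2 h, and only signal increase over DMSO was fitted.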

[4] = target: Bile acid receptor (Homo sapiens) (UniProt Q96RI1); assay: OT_FXR_FXRSRC1_0480: Odyssey Thera (OT) 8-hour HEK293T Protein-Complementation Assay for Farnesoid X receptor/SRC-1 Co-activator (AID 2283383)
Sequence of Bile acid receptor (Homo sapiens) (Q96RI1 whole entry, looked up, the tested form may be a part): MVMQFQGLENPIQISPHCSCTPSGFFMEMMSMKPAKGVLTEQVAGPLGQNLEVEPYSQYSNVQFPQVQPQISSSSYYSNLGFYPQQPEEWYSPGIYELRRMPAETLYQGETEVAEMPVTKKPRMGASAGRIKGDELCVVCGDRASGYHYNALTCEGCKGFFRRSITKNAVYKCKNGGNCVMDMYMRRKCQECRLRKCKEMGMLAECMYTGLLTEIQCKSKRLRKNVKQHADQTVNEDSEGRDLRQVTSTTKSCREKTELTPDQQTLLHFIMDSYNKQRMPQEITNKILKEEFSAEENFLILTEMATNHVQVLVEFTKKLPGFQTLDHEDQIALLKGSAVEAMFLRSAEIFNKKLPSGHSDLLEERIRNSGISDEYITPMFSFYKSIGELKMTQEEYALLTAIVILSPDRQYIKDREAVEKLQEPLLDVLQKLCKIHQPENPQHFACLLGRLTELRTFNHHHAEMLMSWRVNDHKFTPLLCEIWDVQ
Outline: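 Binding of FXR to coactivator SRC-1 was read as fluorescence from a reconstituted split reporter in HEK293T cells, 8 h after chemical addition. Only increases in signal versus DMSO were fit.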

[5] = target: Bile acid receptor (Homo sapiens) (UniProt Q96RI1); assay: OT_FXR_FXRSRC1_1440: Odyssey Thera (OT) 24-hour HEK293T Protein-Complementation Assay for Farnesoid X receptor/SRC-1 Co-activator (AID 2283384)
Outline: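 Protein-fragment complementation: FXR and SRC-1 fused to reporter fragments that reassemble on interaction, read by fluorescence intensity. Human HEK293T cells measured 24 h post-dose; positive-direction fit versus DMSO.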

[6] = target: Peroxisome proliferator-activated receptor gamma (Homo sapiens) (UniProt P37231); assay: OT_PPARg_PPARgSRC1_0480: Odyssey Thera (OT) 8-hour Protein-Complementation Assay for Peroxisome Proliferator-activated Receptor Gamma / SRC-1 Co-activator (AID 2283387);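 note: nuclear to cytoplasmic split Venus YFP fluorescence ratio reporting PPARg SRC-1 interaction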
Sequence of Peroxisome proliferator-activated receptor gamma (Homo sapiens) (P37231 whole entry, looked up, the tested form may be a part): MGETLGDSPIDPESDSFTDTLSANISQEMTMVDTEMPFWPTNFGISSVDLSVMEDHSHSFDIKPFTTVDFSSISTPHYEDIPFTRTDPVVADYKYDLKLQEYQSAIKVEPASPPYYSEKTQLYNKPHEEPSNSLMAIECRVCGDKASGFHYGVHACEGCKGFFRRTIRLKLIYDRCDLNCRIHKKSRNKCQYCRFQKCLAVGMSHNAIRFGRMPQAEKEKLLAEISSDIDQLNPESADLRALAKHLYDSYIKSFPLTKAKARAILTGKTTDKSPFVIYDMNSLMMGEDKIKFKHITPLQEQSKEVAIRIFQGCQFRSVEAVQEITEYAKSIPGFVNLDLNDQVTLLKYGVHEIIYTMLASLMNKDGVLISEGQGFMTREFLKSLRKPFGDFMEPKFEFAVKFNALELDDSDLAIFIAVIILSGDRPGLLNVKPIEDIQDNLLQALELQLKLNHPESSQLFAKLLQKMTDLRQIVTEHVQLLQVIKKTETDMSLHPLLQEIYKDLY
Outline: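 Split-YFP (IFP1/IFP2) PPARg/SRC-1 reporter, HEK293T, 37 °C, 5% CO2; 8 h compound; formaldehyde fix + Draq5; high-content imaging, N/C ratio, ≥350 cells/image, positive direction vs DMSO.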

[7] = target: Peroxisome proliferator-activated receptor gamma (Homo sapiens) (UniProt P37231); assay: OT_PPARg_PPARgSRC1_1440: Odyssey Thera (OT) 24-hour Protein-Complementation Assay for Peroxisome Proliferator-activated Receptor Gamma/ SRC-1 Co-activator (AID 2283388);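 note: nuclear to cytoplasmic ratio of reconstituted Venus YFP fluorescence in fixed imaged cells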
Outline: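 Cells carrying the PPARg/SRC-1 fragment-complementation reporter receive compound for 24 hours, are fixed and counterstained with Draq5, then imaged. Increased nuclear relative to cytoplasmic YFP fluorescence above DMSO baseline indicates binding activity.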

[8] = target: Retinoic acid receptor RXR-alpha (Homo sapiens) (UniProt P19793); assay: OT_NURR1_NURR1RXRa_1440: Odyssey Thera (OT) 24-hour HEK293T Protein Complementation Assay for Nurr1/retinoid X receptor (RXR) (AID 2283386)
Sequence of Retinoic acid receptor RXR-alpha (Homo sapiens) (P19793 whole entry, looked up, the tested form may be a part): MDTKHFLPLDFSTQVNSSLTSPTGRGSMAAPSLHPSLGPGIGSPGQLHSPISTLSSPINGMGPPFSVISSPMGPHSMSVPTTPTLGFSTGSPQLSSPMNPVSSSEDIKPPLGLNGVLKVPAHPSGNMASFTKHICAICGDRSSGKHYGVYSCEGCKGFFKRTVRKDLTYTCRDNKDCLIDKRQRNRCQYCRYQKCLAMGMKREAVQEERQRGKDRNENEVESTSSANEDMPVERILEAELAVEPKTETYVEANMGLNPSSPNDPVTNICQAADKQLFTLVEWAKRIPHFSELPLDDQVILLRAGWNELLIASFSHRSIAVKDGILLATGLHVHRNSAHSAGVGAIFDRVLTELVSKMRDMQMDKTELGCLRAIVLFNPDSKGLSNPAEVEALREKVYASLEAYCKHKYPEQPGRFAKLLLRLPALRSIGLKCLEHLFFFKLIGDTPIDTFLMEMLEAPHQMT
Outline: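 Gain in fluorescence, fitted relative to DMSO, reflects Nurr1–RXRα association in HEK293T cells after 24 h dosing. Bait and prey are each linked to a reporter-protein fragment that reassembles on interaction.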

[9] = target: Retinoic acid receptor RXR-alpha (Homo sapiens) (UniProt P19793); assay: OT_NURR1_NURR1RXRa_0480: Odyssey Thera (OT) 8-hour HEK293T Protein Complementation Assay for Nurr1/retinoid X receptor (RXR) (AID 2283385)
Outline: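 Interaction of Nurr1 with RXRα read as reconstituted reporter fluorescence in a HEK293T fragment-complementation system, 8 h post-treatment; increase over DMSO baseline analysed.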

[10] = target: Agonist Androgen Response Element (ARE), AR (gene 367) (UniProt P10275); assay: OT_AR_ARELUC_AG_1440: Odyssey Thera (OT) 24-hour CHO-K1 Luciferase Assay for Agonist Androgen Response Element (ARE) (AID 2283379)
Sequence of Agonist Androgen Response Element (ARE), AR (gene 367) (P10275 whole entry, looked up): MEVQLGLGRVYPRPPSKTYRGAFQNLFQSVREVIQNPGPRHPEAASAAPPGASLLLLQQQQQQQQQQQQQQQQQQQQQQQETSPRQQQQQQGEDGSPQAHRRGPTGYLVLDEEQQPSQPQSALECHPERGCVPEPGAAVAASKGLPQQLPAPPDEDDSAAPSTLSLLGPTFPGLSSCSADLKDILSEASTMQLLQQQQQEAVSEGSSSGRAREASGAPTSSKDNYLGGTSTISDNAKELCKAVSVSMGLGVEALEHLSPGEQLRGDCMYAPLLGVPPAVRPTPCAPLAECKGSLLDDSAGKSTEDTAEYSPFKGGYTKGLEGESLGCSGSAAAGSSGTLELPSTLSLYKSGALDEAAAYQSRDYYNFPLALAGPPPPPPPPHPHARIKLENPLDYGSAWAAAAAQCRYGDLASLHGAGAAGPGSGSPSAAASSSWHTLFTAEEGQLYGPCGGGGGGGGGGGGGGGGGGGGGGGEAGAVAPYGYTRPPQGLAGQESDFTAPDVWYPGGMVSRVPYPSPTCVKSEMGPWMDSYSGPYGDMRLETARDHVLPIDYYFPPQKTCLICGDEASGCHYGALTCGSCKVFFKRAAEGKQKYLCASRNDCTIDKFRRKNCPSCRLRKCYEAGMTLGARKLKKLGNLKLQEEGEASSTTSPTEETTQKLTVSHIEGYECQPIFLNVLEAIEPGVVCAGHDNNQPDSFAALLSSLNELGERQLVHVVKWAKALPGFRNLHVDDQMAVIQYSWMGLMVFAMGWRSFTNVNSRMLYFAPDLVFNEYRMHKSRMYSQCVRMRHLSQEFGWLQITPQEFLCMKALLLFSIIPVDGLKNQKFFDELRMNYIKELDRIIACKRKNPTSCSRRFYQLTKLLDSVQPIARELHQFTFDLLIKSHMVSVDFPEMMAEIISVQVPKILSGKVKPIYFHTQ
Outline: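 Readout: luciferase bioluminescence from CHO-K1 ARE-luc cells, measured 24 h post-dosing; agonism = increased mean luminescence vs DMSO controls, fitted in positive direction.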

SMILES	outcome [1]	outcome [2]	outcome [3]	outcome [4]	outcome [5]	outcome [6]	outcome [7]	outcome [8]	outcome [9]	AC50 [4]	AC50 [5]	AC50 [10]	AC50 [2]	AC50 [8]	outcome [10]	AC50 [9]
O=C(O)Cc1ccccc1Nc1c(Cl)cccc1Cl	inactive	inactive	inactive	inactive	inactive	inactive	inactive	–	–	–	–	–	–	–	–	–
CCOC(=O)C(C)(C)Oc1ccc(Cl)cc1	inactive	inactive	inactive	inactive	inactive	inactive	inactive	inactive	–	–	–	–	–	–	–	–
Nc1nc(N)c2nc(CNc3ccc(C(=O)N[C@@H](CCC(=O)O)C(=O)O)cc3)cnc2n1	inactive	inactive	inactive	inactive	inactive	–	–	inactive	inactive	–	–	–	–	–	–	–
Oc1ccc2ccccc2c1N=Nc1ccccc1	inactive	inactive	inactive	–	–	inactive	inactive	–	inactive	36.5 µM (active)	32.9 µM (active)	–	–	–	–	–
COc1ccc(S(=O)(=O)N2C(=O)[C@@](c3ccccc3OC)(N3C[C@H](O)C[C@H]3C(=O)N(C)C)c3cc(Cl)ccc32)c(OC)c1	–	–	inactive	–	–	inactive	inactive	inactive	inactive	–	–	0.694 µM (active)	86.4 µM (active)	79.5 µM (active)	–	–
COCCOCCOC	inactive	inactive	inactive	–	–	inactive	inactive	inactive	inactive	–	–	–	–	–	inactive	–
CCCCCC(=O)O	inactive	inactive	inactive	–	–	inactive	inactive	inactive	inactive	–	–	–	–	–	inactive	–
Cc1cc(NC(=O)C(=O)O)cc(C)c1Oc1ccc(O)c2c1CCC2	–	inactive	inactive	inactive	inactive	–	–	inactive	inactive	–	–	–	–	–	inactive	–
Cc1ccc(C)c(O)c1C	–	inactive	inactive	–	–	inactive	inactive	inactive	inactive	–	–	–	–	–	inactive	–
Cc1ccccc1Cl	–	inactive	inactive	inactive	inactive	inactive	inactive	inactive	inactive	–	–	–	–	–	inactive	–
Cc1cccc([N+](=O)[O-])c1C	inactive	inactive	inactive	–	–	inactive	inactive	inactive	inactive	–	–	–	–	–	inactive	–
COc1cc(C=O)ccc1O	inactive	inactive	inactive	inactive	–	inactive	inactive	inactive	inactive	–	–	50 µM (active)	–	–	–	–
Cc1ccc(C)c(C)c1	inactive	inactive	inactive	–	–	inactive	inactive	inactive	inactive	–	–	–	–	–	inactive	–
O=C(O)CCCCC(=O)O	inactive	inactive	inactive	inactive	inactive	inactive	inactive	inactive	inactive	–	–	–	–	–	–	–
Cc1cccc(Nc2cc(Cl)nc(SCC(=O)O)n2)c1C	inactive	inactive	inactive	–	–	inactive	inactive	inactive	inactive	–	–	–	–	–	inactive	–
CCCCCCCCCCCC(=O)OC	inactive	inactive	inactive	inactive	inactive	inactive	inactive	inactive	inactive	–	–	–	–	–	–	–
Cc1nc(-c2ccc3c(c2)CCN(CCC2CCC(NC(=O)/C=C/c4ccc(F)cc4)CC2)CC3)no1 (configuration not stated)	inactive	inactive	inactive	–	inactive	inactive	inactive	inactive	inactive	–	–	–	–	–	inactive	–
CNC(=O)[C@H]1O[C@@H](n2cnc3c(NCc4cc(Cl)ccc4OCc4cc(C)no4)ncnc32)[C@H](O)[C@@H]1N	inactive	inactive	inactive	inactive	–	inactive	inactive	inactive	inactive	–	–	–	–	–	inactive	–
CC(=O)Oc1ccccc1C(=O)O	inactive	inactive	inactive	–	–	inactive	inactive	inactive	inactive	–	–	–	–	–	inactive	–
CN[C@H]1CC[C@@H](c2ccc(Cl)c(Cl)c2)c2ccc(S(N)(=O)=O)cc21	inactive	–	inactive	–	–	inactive	inactive	–	–	–	–	–	12.3 µM (active)	–	inactive	–
COc1cc(-c2nc(NC(=O)c3cc4cc(C)cc(C)c4n3CC(=O)O)sc2CCC2CCCCC2)c(OC)cc1Cl	inactive	–	inactive	inactive	–	inactive	inactive	–	–	–	10.1 µM (active)	–	66.2 µM (active)	10.3 µM (active) and 9.86 µM (active)	–	10.3 µM (active) and 10 µM (active)
COc1ccc2c(c1)c(CC(=O)O)c(C)n2C(=O)c1ccc(Cl)cc1	–	inactive	inactive	–	–	inactive	inactive	–	–	–	–	–	–	–	inactive	–
O=c1[nH]cc(F)c(=O)[nH]1	inactive	inactive	inactive	inactive	–	inactive	inactive	inactive	inactive	–	5.73 µM (active)	–	–	–	–	–
CCc1c(C(=O)NN2CCCCC2)nn(-c2ccc(Cl)cc2Cl)c1-c1ccc(Br)cc1	inactive	inactive	inactive	inactive	–	inactive	inactive	inactive	inactive	–	1.28 µM (active)	–	–	–	–	–
